The nature of experiment [1]: CEETOX_H295R_ANDR: CeeTox H295R High-throughput Steroidogenesis Assay for Androstenedione (ANDR) (AID 2283436; active = hit-call score of the fitted dose curve at least 0.9, where 1 is the maximum; inactive = score below 0.9). Conditions: actives raise or lower the signal. The method, boiled down:
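Medium from 48 h chemical-treated H295R adrenal cells was extracted with MTBE and androstenedione measured by LC-MS/MS. Activity was fit in both directions relative to DMSO. Cytotoxic concentrations were re-tested after dilution until MTT viability reached ≥70%.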

Experiment [2] is described as follows: CEETOX_H295R_CORTIC: CeeTox H295R High-throughput Steroidogenesis Assay for Corticosterone (CORTIC) (AID 2283437; active = hit-call score of the fitted dose curve at least 0.9, where 1 is the maximum; inactive = score below 0.9). The following applies: actives raise or lower the signal. A digest of the protocol: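 Medium corticosterone was quantified by tandem mass spectrometry following 48 hours of chemical exposure (0.1% DMSO) in human H295R cells previously stimulated 48 hours with 10 uM forskolin. Viability checked by MTT; chemicals diluted and retested when viability fell below 70%.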

Experiment [3] is described as follows: CEETOX_H295R_CORTISOL: CeeTox H295R High-throughput Steroidogenesis Assay for Cortisol (AID 2283438; active = hit-call score of the fitted dose curve at least 0.9, where 1 is the maximum; inactive = score below 0.9;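 note: cortisol secreted into medium quantified by LC-MS/MS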). The following applies: actives raise or lower the signal. The method, boiled down: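 Read-out: cortisol in culture medium by reverse-phase C18 HPLC with ESI-positive tandem MS, after MTBE liquid-liquid extraction. Cells: human adrenal H295R, forskolin-primed (10 uM, 48 h) before 48 h chemical exposure in 0.1% DMSO.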

A short description of experiment [4]: CEETOX_H295R_DOC: CeeTox H295R High-throughput Steroidogenesis Assay for DOC (AID 2283439; active = hit-call score of the fitted dose curve at least 0.9, where 1 is the maximum; inactive = score below 0.9). The following applies: actives raise or lower the signal. A digest of the protocol:
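Human adrenocortical H295R cells, passages up to 10, received 10 uM forskolin for 48 h before chemical addition. After another 48 h exposure in 0.1% DMSO, secreted DOC was measured by LC-MS/MS, with gain or loss fitted against DMSO controls.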

A short description of experiment [5]: CEETOX_H295R_ESTRADIOL: CeeTox H295R High-throughput Steroidogenesis Assay for Estradiol (AID 2283440; active = hit-call score of the fitted dose curve at least 0.9, where 1 is the maximum; inactive = score below 0.9;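 note: estradiol secreted into medium quantified by LC-MS/MS after dansyl derivatisation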). Conditions: actives raise or lower the signal. The method, boiled down: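 H295R adrenocortical cells were prestimulated with 10 uM forskolin for 48 h, then exposed to test chemical in 0.1% DMSO for 48 h. Medium estradiol was extracted with MTBE, dansyl-derivatized and quantified by HPLC-MS/MS; bidirectional fit versus DMSO.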

A short description of experiment [6]: CEETOX_H295R_ESTRONE: CeeTox H295R High-throughput Steroidogenesis Assay for Estrone (AID 2283441; active = hit-call score of the fitted dose curve at least 0.9, where 1 is the maximum; inactive = score below 0.9;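 note: estrone secreted into medium measured by LC-MS/MS after dansyl derivatization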). Conditions: actives raise or lower the signal. The method, boiled down: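 Forskolin-stimulated H295R cells are treated 48 h with chemical, and estrone in the medium is measured by LC-MS/MS. Activity is fitted in both directions relative to DMSO controls, with chemicals diluted until MTT viability reaches at least 70%.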

Experiment [7] can be described thus: CEETOX_H295R_PROG: CeeTox H295R High-throughput Steroidogenesis Assay for Progesterone (PROG) (AID 2283442; active = hit-call score of the fitted dose curve at least 0.9, where 1 is the maximum; inactive = score below 0.9). Conditions: actives raise or lower the signal. A digest of the protocol: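 H295R human adrenal cells were prestimulated with 10 uM forskolin for 48 h, then exposed to test chemical (0.1% DMSO final) for 48 h. Medium progesterone was MTBE-extracted and quantified by HPLC-MS/MS, with bidirectional fitting against DMSO.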

Experiment [8] is described as follows: CEETOX_H295R_TESTO: CeeTox H295R High-throughput Steroidogenesis Assay for Testosterone (TESTO) (AID 2283457; active = hit-call score of the fitted dose curve at least 0.9, where 1 is the maximum; inactive = score below 0.9). The following applies: actives raise or lower the signal. A digest of the protocol:
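H295R human adrenal cells in DMEM/F12 with ITS+ and Nu-Serum, exposed to chemicals for 48 h. Testosterone in medium measured by MTBE extraction, reverse-phase HPLC-MS/MS; bidirectional fit versus DMSO baseline. MTT viability checked in same wells.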

A short description of experiment [9]: ATG_XTT_Cytotoxicity: Cytotoxicity Assessment in the Attagene TRANS-FACTORIAL HepG2 Assay (AID 2283584).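 For AC50: cells exposed to compound for 24 h before reading; active means loss of viability signal versus DMSO baseline.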 The method, boiled down:
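HepG2 human liver cells, transiently transfected with multiple GAL4-UAS reporter units, were dosed and read at 24 h by XTT as cell number. Loss of signal was fitted relative to DMSO negative control baseline.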

The nature of experiment [10]: CEETOX_H295R_MTT_cell_viability: Viability Assessment in the CeeTox HT-H295R MTT Assay (AID 2283718; active = hit-call score of the fitted dose curve at least 0.9, where 1 is the maximum; inactive = score below 0.9). A digest of the protocol:
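MTT reduction (0.5 mg/ml, 4 h at 37 C; absorbance at 570 and 650 nm) gave viability as background-corrected percent change versus controls. H295R cells had 48 h forskolin (10 uM) prestimulation, then 48 h chemical exposure at 0.1% DMSO.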

Experiment [11] relates to Thyroperoxidase (TPO), gene 54314. Description: CCTE_Simmons_AUR_rTPO: CCTE's Amplex UltraRed Assay for Thyroperoxidase (TPO) Inhibition, Simmons Lab (AID 2283662).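 For AC50: potency for loss of signal meaning inhibition of peroxidase activity.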 The method, boiled down:
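Cell-free peroxidase activity assay using rat thyroid gland microsomes with excess H2O2 (300 uM) and 25 uM Amplex UltraRed. Compounds tested from 5 nM to 87.5 uM; fluorescence measured after 30 min at 37C, analysed relative to DMSO baseline.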

Experiment [12] in a line: CCTE_Simmons_CellTiterGLO_HEK293T: Viability Assessment in CCTE's Assays for Thyroperoxidase (TPO) Inhibition, Simmons Lab (AID 2283665).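 Note: cells exposed to compound for 24 h before readout; actives reduce ATP signal below DMSO vehicle meaning cytotoxicity.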 A digest of the protocol: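 Luminescent ATP readout (CellTiter-Glo, 20 min at room temperature) after 24 hr exposure of HEK293T cells to 5 nM–87.5 uM final compound; signal loss relative to DMSO vehicle indicated cytotoxicity; dichlone titrated as positive control.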

Experiment [13] deals with Cellular tumor antigen p53 (Homo sapiens) (UniProt P04637). The experiment can be described thus: TOX21_p53_BLA_p2_ratio: Tox21 HCT-116 p53 Agonism Beta-lactamase Assay, Ratio, Phase 2 (AID 2283592). The method, boiled down: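 Ratio endpoint: beta-lactamase cleavage of CCF4-AM, blue (460 nm) over green (530 nm). HCT116 reporter line; 16 h treatment, 37C; substrate 2 h RT.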
Sequence of Cellular tumor antigen p53 (Homo sapiens) (P04637 whole entry, looked up): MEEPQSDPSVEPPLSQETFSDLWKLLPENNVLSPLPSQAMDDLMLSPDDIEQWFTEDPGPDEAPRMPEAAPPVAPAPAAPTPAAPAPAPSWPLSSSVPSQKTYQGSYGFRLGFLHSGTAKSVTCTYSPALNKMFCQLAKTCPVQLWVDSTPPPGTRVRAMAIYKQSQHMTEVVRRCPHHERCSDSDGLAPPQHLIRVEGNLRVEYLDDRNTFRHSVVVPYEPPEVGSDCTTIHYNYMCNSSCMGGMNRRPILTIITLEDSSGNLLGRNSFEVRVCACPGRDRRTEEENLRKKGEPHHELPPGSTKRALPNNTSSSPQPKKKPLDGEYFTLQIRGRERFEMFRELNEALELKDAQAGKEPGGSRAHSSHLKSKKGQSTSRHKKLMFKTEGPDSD

The nature of experiment [14]: TOX21_p53_BLA_p3_viability: Viability Assessment in the Tox21 HCT-116 p53 Agonism Beta-lactamase Assay, Phase 3 (AID 2283593).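 Note: cells exposed to compound for 16 h before reading.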 The method, boiled down: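 Cellular ATP was quantified by CellTiter-Glo luminescence, read after 30 min at room temperature. Beforehand, HCT116 cells (4000/well) received compound 5 h post-seeding, 217-fold diluted from DMSO, then incubated 16 h at 37C.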

Experiment [15] has as its target Cellular tumor antigen p53 (Homo sapiens) (UniProt P04637). Description: TOX21_p53_BLA_p3_ratio: Tox21 HCT-116 p53 Agonism Beta-lactamase Assay, Ratio, Phase 3 (AID 2283596). A digest of the protocol: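 Cells were seeded at 4000/well, rested 5 h at 37C, then dosed with DMSO compound solutions (217-fold dilution) for 16 h. CCF4-AM substrate was loaded for 2 h at room temperature, and the 460/530 nm emission ratio was fitted for gain of signal versus DMSO.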

Experiment [16] is described as follows: TOX21_p53_BLA_p4_viability: Viability Assessment in the Tox21 HCT-116 p53 Agonism Beta-lactamase Assay, Phase 4 (AID 2283597).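 Note: hits lower the luminescence signal meaning cytotoxicity.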 The method, boiled down:
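Cytotoxicity was inferred from loss of CellTiter-Glo luminescence. HCT116 cells had been dosed with compounds after 5 h plating, incubated 16 h at 37C and 5% CO2, and exposed to the CCF4-AM substrate for 2 h.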

Experiment [17] has as its target Cellular tumor antigen p53 (Homo sapiens) (UniProt P04637). The experiment can be described thus: TOX21_p53_BLA_p5_ratio: Tox21 HCT-116 p53 Agonism Beta-lactamase Assay, Ratio, Phase 5 (AID 2283599). A digest of the protocol:
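Beta-lactamase reporter ratio (blue 460 nm over green 530 nm, 405 nm excitation) after 2 h CCF4-AM loading, in HCT-116 cells exposed 16 h at 37 C to compounds pinned at 217-fold dilution. Increases relative to DMSO baseline scored.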

The nature of experiment [18]: TOX21_p53_BLA_p5_viability: Viability Assessment in the Tox21 HCT-116 p53 Agonism Beta-lactamase Assay, Phase 5 (AID 2283600). A digest of the protocol: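 Luciferase-coupled ATP quantitation of cells treated for 16 h (37C, 5% CO2) with test chemicals delivered in DMSO via a 217-fold dilution; 4000 cells/well; reagent incubated 30 min at room temperature before luminescence reading.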

The target of experiment [19] is Cellular tumor antigen p53 (Homo sapiens) (UniProt P04637). Description: TOX21_p53_BLA_p4_ratio: Tox21 HCT-116 p53 Agonism Beta-lactamase Assay, Ratio, Phase 4 (AID 2283601). The method, boiled down: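 Signal is the blue/green (460nm/530nm) ratio of cleaved versus uncleaved CCF4-AM substrate, read after 2 h substrate loading. Cells were HCT116 carrying the p53-responsive beta-lactamase reporter, dosed 16 h at 37C, 5% CO2; CellTiter-Glo measured in parallel.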

Values joined by “and” are separate entries in the source; they are usually repeats but may differ in a detail not shown here. Equal values may be shown once. Records with an inconclusive call do not appear. A structure can be active in one record and inactive in another. Active and inactive are the calls of the source. Rule for the calls, unless noted: active = hit-call score of the fitted dose curve at least 0.9, where 1 is the maximum; inconclusive = response in the unintended direction; inactive = score below 0.9.

The term AC50 denotes the midpoint of the concentration-response curve, whichever way the signal moves.

With `CCOCOCC`, the compound was classed as inactive in experiment [1], in experiment [2], in experiment [3], in experiment [4], in [5] and in experiment [6]. For the same compound, the outcome in [7], in experiment [8], in experiment [9] and in experiment [10] was inactive.
For the compound `CCN(CC)c1ccc(N=Nc2ccccc2)cc1`, the call in [1], in [2], in [3], in [4], in experiment [5] and in experiment [6] was inactive. The result in experiment [7], in experiment [8], in experiment [9] and in experiment [10] was inactive.
`CC1=CCC(=O)O1`: in experiment [9], the outcome was inactive.
Regarding `O=C1c2ccccc2C(=O)c2c(Cl)cccc21`, the outcome in experiment [1], in experiment [2], in experiment [3], in experiment [4], in experiment [5] and in experiment [6] was inactive. In addition, the compound was called inactive in experiment [7], in experiment [8] and in [10].
As for `OCCC(O)CO` (stereo not drawn), the outcome in experiment [2], in experiment [3], in experiment [4], in experiment [7] and in experiment [10] was inactive.
For `CCOCN(C(=O)CS(=O)(=O)O)c1c(C)cccc1CC`, in [9], the result was inactive.
The same measure, in the same setting: the value for `CCOC(C=C(C)CCC=C(C)C)OCC` was “inactive”.
In the case of `CCCCCCCCCc1ccc(OCCO)cc1`, the result in experiment [1], in experiment [2], in [3], in [4], in experiment [5] and in [6] was inactive. Moreover, the compound was classed as inactive in experiment [7], in experiment [8], in experiment [9] and in [10]. Further, the AC50 was 38.5 µM (active) in experiment [11] and 79.6 µM (active) in experiment [12].
On to `Cc1cc(C)c(O)c(C(C)(C)C)c1`, for which the result in [9] was inactive.
Consider `CC(C)C(=O)OCc1ccccc1`, for which the outcome in experiment [9] was inactive.
With `CC(C)OC(=O)COc1ccc(Cl)cc1Cl`, the compound was classed as inactive in experiment [9], in experiment [13], in experiment [14], in experiment [15], in experiment [16] and in experiment [17]. For the same compound, the call in [18] and in [19] was inactive.
As to `Oc1ccc(C2(c3ccc(O)c(C4CCCCC4)c3)CCCCC2)cc1C1CCCCC1`, the AC50 in experiment [9] was 33.8 µM (active).
`CO[Si](CCCOCC1CO1)(OC)OC` (stereo not drawn): the result in experiment [9], in [14], in experiment [15], in experiment [16], in [17] and in [18] was inactive. In experiment [19], the result was inactive. Besides, the AC50 in experiment [13] is 86.5 µM (active).
Regarding `OCCCc1cccnc1`, the result in experiment [9] was inactive.
Still for that read-out and setting: under `CCCC(=O)OCC(COC(=O)CCC)OC(=O)CCC` stands “inactive”; under `CCCCCCCC/C=C\CCCCCCCC(=O)OCC(O)CO` (stereo not drawn), “inactive”.
In the case of `Cc1ccc(O)c(-n2nc3ccccc3n2)c1`, the outcome in experiment [9], in experiment [13], in experiment [14], in experiment [15], in experiment [16] and in experiment [17] was inactive. Also, the result in [18], in [19] and in experiment [11] was inactive. The AC50 in experiment [12] was 21 µM (active).
As for `CCCCCCCCCCCC(=O)Cl`, the compound was called inactive in experiment [9].
On the same count and under the same terms, the value for `O=C1OC(=O)c2ccc3c4c(ccc1c24)C(=O)OC3=O` was “inactive”.
As for `CC(C)(C)C(=O)C1C(=O)c2ccccc2C1=O`, the call in experiment [9], in experiment [13], in experiment [14], in experiment [16], in experiment [17] and in experiment [18] was inactive. The outcome in experiment [19] was inactive. For the same compound, the concentration at half-maximal activity (AC50) was 62 µM (active) in [14]; 42.7 µM (active) and 35.6 µM (active) in experiment [15]; 67.3 µM (active) in experiment [17].
